# Only some compounds are listed: those with a hit (about 0.78% of all), similar ones and a draw of the others.
# ROCK2 inh = inhibitors of human ROCK2 kinase, primary screen, biochemical, high-throughput, luminescence; Rho-associated protein kinase 2 (Homo sapiens), O75116; purified ROCK2, Kinase-Glo ATP depletion luminescence; inhibition, % at 6 µM; 0.35% of 60,000 active;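 active means inhibition above the screen-wide mean inhibition plus 3 SD, cut at about 18% in these data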;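 further: plate controls were DMSO wells for no effect and Y-27632 control wells after no-enzyme background subtraction for full effect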
# PKA inh = inhibitors of human PKA kinase activity, primary screen, biochemical, ATP-depletion luminescence, Kemptide substrate; 0.1% of 65,000 active; inhibition, % at 6 µM; cAMP-dependent protein kinase catalytic subunit alpha (Homo sapiens), P17612; PKA Kemptide phosphorylation, Kinase-Glo ATP luminescence; AID 524, 2006;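 active means inhibition above the screen-wide mean inhibition plus 3 SD, cut at about 21% in these data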
# C1s block = complement C1s protease inhibitors, primary screen, biochemical, 10-compound mixtures | Complement C1s subcomponent (Homo sapiens), P09871 | purified C1s, fluorogenic AMC substrate, pooled mixtures | 0.16% of 62,000 active | mean inhibition % of two 10-compound mixtures (active compounds read high), % at 5 µM (by protocol);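 active means inhibition above 20% in each of the two 10-compound mixture wells holding the compound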;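 further: 0% = enzyme wells lacking compound mixture and 100% = no-enzyme blank wells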
# FXIa mix inh = FXIa protease inhibitors in compound pools, primary screen, biochemical, 10-compound mixtures. Coagulation factor XI (Homo sapiens), P03951. purified FXIa, fluorogenic substrate, pooled mixtures. inhibition, % at 5 µM. 0.19% of 62,000 active. AID 680, 2007;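 further: each value is inhibition by a whole ten-compound pool holding the compound; 0% = enzyme with no mixture and 100% = wells lacking enzyme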
# Cathepsin G inh = human cathepsin G inhibitors, primary screen, biochemical, pooled compound mixtures, AMC fluorescence; P08311; purified enzyme, AMC-tetrapeptide fluorescence; inhibition, % at 5 µM (by protocol); 0.2% of 62,000 active;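 active means inhibition above 20% in each of the two mixture wells holding the compound; inactive means inhibition of 20% or less in either well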;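 further: 0% = enzyme control without mixture and 100% = blank lacking enzyme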
# FXIIa inh mix = human factor XIIa inhibitors, primary screen, biochemical, pooled compound mixtures, fluorogenic substrate. inhibition, % at 5 µM. Coagulation factor XII (Homo sapiens), P00748. purified FXIIa. 0.2% of 62,000 active;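 further: 0% = enzyme without compound and 100% = no enzyme blank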
# An asterisk follows results filed as active. Unless noted, no stated cut-off is given here; in the data, active means inhibition above about 20% (passing the limit was not always enough); inactive means the rest.
SMILES,ROCK2 inh,PKA inh,C1s block,FXIa mix inh,Cathepsin G inh,FXIIa inh mix
O=C(C1CC(=O)N(C2CCCCC2)C1)N1CCC2(CC1)OCCO2 (stereo not drawn),1,3,31,4,-1,4
COc1ccccc1N1CCN(Cc2ccccc2Cl)CC1,6,6,13,11,11,-1
CC(C)[C@H]1C(=O)N2CCC[C@H]2[C@]2(O)O[C@](NC(=O)[C@@H]3C=C4c5cccc6[nH]cc(c56)C[C@H]4N(C)C3)(C(C)C)C(=O)N12,36*,4,-25,3,-1,5
CCOC(=O)c1cccc([P+](=O)O)c1,2,-2,-25,-7,-11,6
O=C(CN1CC(c2ccccc2)CC1=O)Nc1ccccc1 (stereo not drawn),8,8,0,-3,11,5
COc1ccccc1CN1CCCCC1c1cccnc1 (stereo not drawn),5,2,59*,5,10,0
Cc1[nH]c2ccccc2c1C1=CCNCC1,26*,18,14,4,5,6
CCn1nc(-c2cccs2)nc2c(=O)n(C)c(=O)nc1-2,69*,2,17,13,17,3

# Screening data from PubChem BioAssay.
